The record followed here is PubChem BioAssay (NCI).

The panel holds about 79,000 compounds, 15% with a hit somewhere; the sample as a whole holds those more often. A number with no mark means an inactive call. Activity calls are given as the source filed them. Cut-off read from the data, not from the text of the source: active = growth inhibition above about 70%; inactive = the rest.

Assay [1] is described as follows: NCI Yeast Anticancer Drug Screen. Data for the rad50 strain (AID 155).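 Note: 0% = growth of vehicle-only cultures of the same strain.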 Particulars: S. cerevisiae rad50 strain growth inhibition, stronger effect = higher value. Summed up: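 Growth of the mutant yeast was measured after compound exposure and referenced to vehicle-treated cultures.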
A short description of assay [2]: NCI Yeast Anticancer Drug Screen. Data for the mec2-1 strain (AID 157). Particulars: S. cerevisiae mec2-1 strain, stronger effect = higher value. Summed up: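 Growth inhibition is read against vehicle-treated controls after compound exposure of the mec2-1 yeast strain, which is defective in DNA damage repair or cell cycle control.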
A short description of assay [3]: NCI Yeast Anticancer Drug Screen. Data for the sgs1 mgt1 strain (AID 161).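 Note: 0% = growth of cultures given vehicle only.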 Particulars: S. cerevisiae sgs1 mgt1 strain, stronger effect = higher value. Summed up:
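Compounds are added to genetically altered yeast, and growth is compared with cultures given vehicle alone to give percent inhibition.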

Assay [4] in a line: NCI Yeast Anticancer Drug Screen. Data for the cln2 rad14 strain (AID 165).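 Note: 0% = growth equal to vehicle treated cultures.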 Particulars: S. cerevisiae cln2 rad14 strain, stronger effect = higher value. Summed up:
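Growth inhibition, relative to vehicle-treated controls, is the read-out. The test organism is a yeast strain with defined genetic alterations, cln2 rad14.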

Assay [5] is described as follows: NCI Yeast Anticancer Drug Screen. Data for the bub3 strain (AID 167). Particulars: S. cerevisiae bub3 mutant strain, stronger effect = higher value. An outline of the steps: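 Whole-cell yeast assay. The mutant strain was incubated with compounds, and growth inhibition was determined by comparison with vehicle-treated cells.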
Assay [6] in a line: NCI Yeast Anticancer Drug Screen. Data for the mlh1 rad18 strain (AID 175). Particulars: S. cerevisiae mlh1 rad18 strain growth inhibition, stronger effect = higher value. An outline of the steps:
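Cells of a genetically altered yeast strain, deficient in DNA damage repair, were treated with compound. Their growth was then compared with that of vehicle-treated cultures to give inhibition.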

The mark [7] stands for this setting: at 5.0 µM (retest, dose inferred, filed as 0.5).
Setting [8] is: at 50.0 µM (retest, dose inferred, filed as 5.0).

As to `O=C1C2=C(C(=O)c3cnccc31)C1C=CC2CC1` (stereo not given), the growth inhibition in assay [1] (setting [7]) is 21%; in assay [1] (setting [8]), 71% (active); in assay [1] (at 50.0 µM) it was 49.1%; in assay [2] (setting [7]), 17%; in assay [2] (setting [8]), 69%; in assay [2] (at 50.0 µM) it was 31.2%. Also, the growth inhibition in assay [3] (setting [7]) was 25%; in assay [3] (setting [8]), 78% (active); in assay [3] (at 50.0 µM), 10.2%; in assay [4] (setting [7]) it was 16%; in assay [4] (setting [8]) it was 40%; in assay [4] (at 50.0 µM), 15.8%. Besides, the growth inhibition in assay [5] (setting [7]) was 27%; in assay [5] (setting [8]), 88% (active); in assay [5] (at 50.0 µM) it was 59.9%; in assay [6] (setting [7]), 40%; in assay [6] (setting [8]) it was 94% (active); in assay [6] (at 50.0 µM) it was 90.8% (active).
As for `COc1ccc2c(c1)[n+]([O-])c(-c1ccc(Cl)cc1)c(N)[n+]2[O-]`, the growth inhibition is 33% in assay [1] (setting [7]); 98% (active) in assay [1] (setting [8]); 99.2% (active) in assay [1] (at 50.0 µM); 29% in assay [2] (setting [7]); 98% (active) in assay [2] (setting [8]); 99.3% (active) in assay [2] (at 50.0 µM). For the same compound, the growth inhibition was 39% in assay [3] (setting [7]); 99% (active) in assay [3] (setting [8]); 99.3% (active) in assay [3] (at 50.0 µM); 46% in assay [4] (setting [7]); 95% (active) in assay [4] (setting [8]); 98.8% (active) in assay [4] (at 50.0 µM). In addition, the growth inhibition in assay [5] (setting [7]) is 80% (active); in assay [5] (setting [8]), 99% (active); in assay [5] (at 50.0 µM), 99.2% (active); in assay [6] (setting [7]), 79% (active); in assay [6] (setting [8]), 99% (active); in assay [6] (at 50.0 µM), 99% (active).
As to `CCCC/C=C(/CCCCOCOCCOC)[Si](C)(C)C`, the growth inhibition in assay [1] (setting [7]) was -1%; in assay [1] (setting [8]), -1%; in assay [1] (at 50.0 µM), -13.2%; in assay [2] (setting [7]), -5%; in assay [2] (setting [8]), -2%; in assay [2] (at 50.0 µM), -1.8%. In addition, the growth inhibition is -1% in assay [3] (setting [7]); 6% in assay [3] (setting [8]); 15.9% in assay [3] (at 50.0 µM); 1% in assay [4] (setting [7]); -15% in assay [4] (setting [8]); 86.1% (active) in assay [4] (at 50.0 µM). The growth inhibition in assay [5] (setting [7]) is -3%; in assay [5] (setting [8]), -9%; in assay [5] (at 50.0 µM), 11.7%; in assay [6] (setting [7]) it was -8%; in assay [6] (setting [8]), 4%; in assay [6] (at 50.0 µM), 30.8%.
With `O=C(O)c1ccc(N=CC2CO2)cc1` (stereo not given), the growth inhibition is 23% in assay [1] (setting [7]); 11% in assay [1] (setting [8]); -2% in assay [1] (at 50.0 µM); 44% in assay [2] (setting [7]); 64% in assay [2] (setting [8]); 0.45% in assay [2] (at 50.0 µM). Besides, the growth inhibition in assay [3] (setting [7]) is 13%; in assay [3] (setting [8]) it was 10%; in assay [3] (at 50.0 µM), 7.05%; in assay [4] (setting [7]), 96% (active); in assay [4] (setting [8]), 99% (active); in assay [4] (at 50.0 µM), 21.8%. Moreover, the growth inhibition in assay [5] (setting [7]) was 90% (active); in assay [5] (setting [8]) it was 98% (active); in assay [5] (at 50.0 µM) it was -10%; in assay [6] (setting [7]), 32%; in assay [6] (setting [8]) it was 22%; in assay [6] (at 50.0 µM), -3.15%.
Turning to `CC(C)(N)COB(c1ccccc1)c1ccccc1`, the growth inhibition was 10% in assay [1] (setting [7]); 99% (active) in assay [1] (setting [8]); 99.7% (active) in assay [1] (at 50.0 µM); -5% in assay [2] (setting [7]); 99% (active) in assay [2] (setting [8]); 99.8% (active) in assay [2] (at 50.0 µM). The growth inhibition in assay [3] (setting [7]) is -1%; in assay [3] (setting [8]), 99% (active); in assay [3] (at 50.0 µM), 99.8% (active); in assay [4] (setting [7]) it was 0%; in assay [4] (setting [8]) it was 99% (active); in assay [4] (at 50.0 µM), 99.5% (active). Also, the growth inhibition was -4% in assay [5] (setting [7]); 98% (active) in assay [5] (setting [8]); 99.8% (active) in assay [5] (at 50.0 µM); -7% in assay [6] (setting [7]); 99% (active) in assay [6] (setting [8]); 99.5% (active) in assay [6] (at 50.0 µM).
On to `CCOC(=O)C(F)C(Br)C(=O)OCC` (stereo not given), for which the growth inhibition in assay [1] (setting [7]) was 22%; in assay [1] (setting [8]) it was 98% (active); in assay [1] (at 50.0 µM), 90.5% (active); in assay [2] (setting [7]), 28%; in assay [2] (setting [8]) it was 99% (active); in assay [2] (at 50.0 µM), 91.8% (active). Moreover, the growth inhibition in assay [3] (setting [7]) is 100% (active); in assay [3] (setting [8]), 100% (active); in assay [3] (at 50.0 µM) it was 91.5% (active); in assay [4] (setting [7]), 98% (active); in assay [4] (setting [8]), 98% (active); in assay [4] (at 50.0 µM) it was 89.8% (active). The growth inhibition in assay [5] (setting [7]) is 99% (active); in assay [5] (setting [8]), 100% (active); in assay [5] (at 50.0 µM) it was 90.7% (active); in assay [6] (setting [7]) it was 49%; in assay [6] (setting [8]), 98% (active); in assay [6] (at 50.0 µM) it was 90% (active).
Take `Cc1c(-c2ccc(C(=N)N)cc2)oc(-c2ccc(C(=N)N)cc2)c1C`: the growth inhibition in assay [1] (setting [7]) was 88% (active); in assay [1] (setting [8]) it was 98% (active); in assay [1] (at 50.0 µM), 89% (active); in assay [2] (setting [7]), 84% (active); in assay [2] (setting [8]), 98% (active); in assay [2] (at 50.0 µM), 90% (active). Besides, the growth inhibition in assay [3] (setting [7]) is 92% (active); in assay [3] (setting [8]), 99% (active); in assay [3] (at 50.0 µM), 88.1% (active); in assay [4] (setting [7]), 80% (active); in assay [4] (setting [8]), 96% (active); in assay [4] (at 50.0 µM), 89% (active). For the same compound, the growth inhibition in assay [5] (setting [7]) was 87% (active); in assay [5] (setting [8]), 99% (active); in assay [5] (at 50.0 µM), 86% (active); in assay [6] (setting [7]), 90% (active); in assay [6] (setting [8]) it was 97% (active); in assay [6] (at 50.0 µM), 84.5% (active).
As to `CCOC(=O)C1=C(N)OC(c2ccccc2)=C(C#N)C1c1ccc(C)cc1` (stereo not given), the growth inhibition in assay [1] (setting [7]) is 8%; in assay [1] (setting [8]), 90% (active); in assay [1] (at 50.0 µM), 96.1% (active); in assay [2] (setting [7]) it was 4%; in assay [2] (setting [8]), 91% (active); in assay [2] (at 50.0 µM), 97% (active). Moreover, the growth inhibition in assay [3] (setting [7]) is 11%; in assay [3] (setting [8]), 92% (active); in assay [3] (at 50.0 µM), 97.3% (active); in assay [4] (setting [7]), 0%; in assay [4] (setting [8]), 86% (active); in assay [4] (at 50.0 µM), 96.6% (active). The growth inhibition in assay [5] (setting [7]) was -4%; in assay [5] (setting [8]), 87% (active); in assay [5] (at 50.0 µM), 96.3% (active); in assay [6] (setting [7]), 3%; in assay [6] (setting [8]) it was 90% (active); in assay [6] (at 50.0 µM) it was 96.5% (active).
Take `COC(=O)c1ccccc1NC(=O)C(=O)Cc1nc2c3c(ccc2[nH]c1=O)C(=O)c1ccccc1C3=O`: the growth inhibition in assay [1] (setting [7]) is 35%; in assay [1] (setting [8]), 98% (active); in assay [1] (at 50.0 µM), 85.4% (active); in assay [2] (setting [7]), 12%; in assay [2] (setting [8]), 99% (active); in assay [2] (at 50.0 µM), 25.8%. Further, the growth inhibition in assay [3] (setting [7]) was 6%; in assay [3] (setting [8]) it was 99% (active); in assay [3] (at 50.0 µM) it was 16.2%; in assay [4] (setting [7]) it was 5%; in assay [4] (setting [8]), 98% (active); in assay [4] (at 50.0 µM) it was -26.9%. Further, the growth inhibition in assay [5] (setting [7]) is 6%; in assay [5] (setting [8]), 99% (active); in assay [5] (at 50.0 µM) it was 16.3%; in assay [6] (setting [7]), 16%; in assay [6] (setting [8]) it was 66%; in assay [6] (at 50.0 µM), 66.6%.
With `COc1cccc2c1C(=O)c1c(O)c3c(c(O)c1C2=O)C[C@@](O)(/C(C)=N\NC=O)C[C@@H]3OC1CC(N)C(O)C(C)O1` (stereo not given in full), the growth inhibition in assay [1] (setting [7]) is -3%; in assay [1] (setting [8]), 86% (active); in assay [1] (at 50.0 µM) it was 75% (active); in assay [2] (setting [7]), -1%; in assay [2] (setting [8]), 45%; in assay [2] (at 50.0 µM), 49.5%. For the same compound, the growth inhibition in assay [3] (setting [7]) is -4%; in assay [3] (setting [8]), 38%; in assay [3] (at 50.0 µM), 72.7% (active); in assay [4] (setting [7]), 8%; in assay [4] (setting [8]) it was 51%; in assay [4] (at 50.0 µM), 39.9%. Also, the growth inhibition was 17% in assay [5] (setting [7]); 84% (active) in assay [5] (setting [8]); 76.5% (active) in assay [5] (at 50.0 µM); 4% in assay [6] (setting [7]); 90% (active) in assay [6] (setting [8]); 76% (active) in assay [6] (at 50.0 µM).
